Key:
Assay in all cases: PBM binding z-score (relative to random genomic background probes); higher = stronger binding; sequences stand for … in GC…GCGATTGACAGCGTAGAATGAAGG
[1] = test system: FXR:RXRa (NR concentration 270 nM, RXRa partner concentration 90 nM)
How it was run: (§1)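 Probes were double-stranded and carried 34-nt variable regions with direct-repeat seeds, single-nucleotide variants, half-site ablations and random human genomic background sequences, printed on custom Agilent 4×180K protein-binding microarrays. Arrays were incubated 1 h with ligand-free nuclear receptor dimers in PBS pH 7.4, 2% milk, 0.02% Triton X-100, 1 mM DTT, 0.2 mg/mL BSA and 0.4 mg/ml salmon testes DNA. Antibodies against each partner (one per run) detected binding, and scanned fluorescence was regression-normalized. Binding z-scores use the random background probes as reference.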

[2] = test system: LXRa:RXRa (NR concentration 270 nM, RXRa partner concentration 90 nM)
How it was run: as §1

[3] = test system: LXRa homodimer (NR concentration 270 nM)
How it was run: as §1

[4] = test system: LXRb:RXRa (NR concentration 270 nM, RXRa partner concentration 90 nM)
How it was run: as §1

[5] = test system: LXRb homodimer (NR concentration 270 nM)
How it was run: as §1

[6] = test system: PPARa:RXRa (NR concentration 270 nM, RXRa partner concentration 90 nM)
How it was run: as §1

[7] = test system: PPARg:RXRa (NR concentration 180 nM, RXRa partner concentration 90 nM)
How it was run: as §1

[8] = test system: PPARg:RXRa 270nM:90nM, anti-RXR (NR concentration 270 nM, RXRa partner concentration 90 nM)
How it was run: as §1

[9] = test system: PPARg:RXRa 30nM:10nM, anti-RXR (NR concentration 30 nM, RXRa partner concentration 10 nM)
How it was run: as §1

[10] = test system: PPARg:RXRa 90nM:30nM, anti-RXR (NR concentration 90 nM, RXRa partner concentration 30 nM)
How it was run: as §1

[11] = test system: PPARg:RXRa DBDmut IVT, anti-RXR (DBD mutation: RXRa K156A/R161A, NR concentration 270 nM, RXRa partner concentration 90 nM)
How it was run: as §1

[12] = test system: PPARg:RXRa IVT, anti-PPARg (NR concentration 270 nM, RXRa partner concentration 90 nM)
How it was run: as §1

[13] = test system: PPARg DBDmut:RXRa IVT, anti-PPARg (DBD mutation: PPARg1 K132A/R137A, NR concentration 270 nM, RXRa partner concentration 90 nM)
How it was run: as §1

[14] = test system: PPARg DBDmut IVT, anti-PPARg (DBD mutation: PPARg1 K132A/R137A, NR concentration 270 nM)
How it was run: as §1

[15] = test system: PPARg homodimer (NR concentration 180 nM)
How it was run: as §1

[16] = test system: PXR:RXRa (NR concentration 270 nM, RXRa partner concentration 90 nM)
How it was run: as §1

[17] = test system: PXR homodimer (NR concentration 270 nM)
How it was run: as §1

[18] = test system: RARa:RXR (NR concentration 270 nM, RXRa partner concentration 90 nM)
How it was run: as §1

[19] = test system: RARa homodimer (NR concentration 270 nM)
How it was run: as §1

[20] = test system: RARb:RXRa (NR concentration 270 nM, RXRa partner concentration 90 nM)
How it was run: as §1

Sequence | PBM binding z-score [1] | PBM binding z-score [2] | PBM binding z-score [3] | PBM binding z-score [4] | PBM binding z-score [5] | PBM binding z-score [6] | PBM binding z-score [7] | PBM binding z-score [8] | PBM binding z-score [9] | PBM binding z-score [10] | PBM binding z-score [11] | PBM binding z-score [12] | PBM binding z-score [13] | PBM binding z-score [14] | PBM binding z-score [15] | PBM binding z-score [16] | PBM binding z-score [17] | PBM binding z-score [18] | PBM binding z-score [19] | PBM binding z-score [20]
CAGACTAGGTCACGAAAGGTCAAAGTCGAATGAC | 7.54 | 8.31 | 7.86 | 7.34 | 2.45 | 6.6 | 9.66 | 7.89 | 5.88 | 7.73 | 7.63 | 8.03 | 2.48 | 2.21 | 6.4 | 6.89 | 2.84 | 7.62 | 4.19 | 5.6
ACTATTAGTTGAGACGAGGGCAATCGATAGGTTG | 0.46 | 0.333 | -0.168 | 0.136 | -0.0649 | 0.253 | 0.627 | 0.107 | 0.45 | 0.23 | 0.458 | 0.2 | 0.805 | 0.52 | 0.357 | 1.46 | 0.418 | 1.25 | 0.603 | 0.918
TGTCAAAGTTCCAAGGTAACGTAAGTATCCACAC | 0.32 | 0.139 | -0.0669 | 0.284 | 0.0682 | 0.321 | 0.758 | 1.18 | 0.448 | 1.04 | -0.29 | 1.18 | 0.991 | 0.288 | 0.137 | 0.082 | 0.35 | 0.56 | 0.373 | 0.659
CCTACTGGGCCATCAGGTTATTGATATCAACGTT | 0.0751 | -0.156 | 0.178 | 0.293 | -0.502 | 0.918 | 1.23 | 1.98 | 0.473 | 1.4 | 4.67 | 4.48 | 0.284 | 0.0128 | 0.249 | -0.153 | -0.0218 | -0.124 | 0.0589 | 0.589
CCTTACGGGTGAAGGTTATAGCACGGGTGGTACG | 0.149 | 0.504 | -0.127 | 0.0957 | -0.349 | 1.61 | 1.09 | 1.51 | -0.0216 | 0.958 | 0.6 | 1.31 | -0.607 | -1.16 | 0.456 | 0.216 | -0.0716 | 0.732 | 0.409 | 1.31
CAAACTAGGCCAAGAGGTCAAAGTCCGCTTCCCG | 5.17 | 5.51 | 4.77 | 4.72 | 1.13 | 5.68 | 6.86 | 6.66 | 5.68 | 6.63 | 6.71 | 6.57 | 1.38 | 0.62 | 2.87 | 5.62 | 1.75 | 6.34 | 1.51 | 4.2
TCTGCTAGGTCAACGATGGCCAGCTAATCTGCTA | 3.09 | 2.21 | -0.626 | 1.34 | -0.287 | 3 | 2.34 | 2.77 | 1.8 | 2.37 | 4.07 | 4.02 | 0.274 | -0.0746 | 0.165 | 0.871 | -1.29 | 1.9 | -0.648 | 3.94
CCTCGGAGGACAGAAGGTCAGAGATGTCCGCTTT | 0.986 | 1.24 | 0.141 | 0.889 | -0.867 | 1.55 | 0.383 | 0.542 | -0.288 | 0.432 | -0.271 | 0.124 | -1.91 | -1.27 | 1.03 | 1.41 | 0.164 | 1.93 | 0.613 | 3.01
CGTCCAAGGTCAGGAGGTCAGTGAAAGCGACGTG | 6.23 | 4.55 | 1.15 | 3.64 | -0.0727 | 5.43 | 4.93 | 5.41 | 1.89 | 4.06 | 2.95 | 3.93 | -0.53 | -1.29 | 5.26 | 4.65 | 1.1 | 6.11 | 1.5 | 5.52
CGTCCAAGGTCATAGGAGGCCAGTGAAGACAGAT | 7.24 | 5.75 | 1.07 | 4.34 | 0.536 | 5.51 | 4.37 | 5.03 | 1.54 | 3.73 | 2.81 | 3.75 | 0.813 | 0.508 | 2.54 | 5.33 | 1.53 | 4.52 | 0.617 | 5
GCTGCTAGGTCAGGTTGGTCAGCCAACGGGTACG | 1.12 | 0.345 | -0.418 | 0.336 | -0.341 | 1.36 | 0.298 | 1.1 | -0.412 | 0.115 | 2.43 | 2.2 | -1.3 | -1.25 | 0.608 | 0.00259 | -0.305 | 0.503 | -0.0936 | 3.2
AGAAGGAGGGCACGCTGAGTTGATAGCAGAGTAG | 0.55 | 0.52 | -0.359 | 0.551 | 0.0256 | 1.83 | 1.89 | 1.81 | 0.436 | 1.01 | 4.39 | 4.02 | 0.794 | 0.398 | 0.378 | 1.16 | 0.294 | 0.766 | -0.141 | 2.32
CGAACTAGGTCAGAACAGGACAGTGCAGGATGAT | 1.66 | 0.725 | -0.124 | 0.147 | -0.225 | 3.08 | 5.1 | 4.39 | 1.84 | 3.81 | 7.46 | 7.27 | 0.839 | 0.368 | 1.18 | 0.783 | 0.225 | 0.999 | 0.221 | 2.96
ATCTCTAGGTAACAAGTTCAATGAAAGAGAGGAC | 1.38 | 1.5 | 1.01 | 1.42 | 1.28 | 2.44 | 2.44 | 2.87 | 1.22 | 2.61 | 3.6 | 3.31 | 1.41 | 1.75 | 1.45 | 2.68 | 3.18 | 1.75 | 1.83 | 2.18
TCAGATAGGTGAAGGTAACTCAGGTACGCAGTCG | 0.487 | 1.73 | -0.148 | 0.791 | -0.21 | 1.32 | 1.01 | 2.26 | 3.97 | 3.01 | 3.31 | 1.87 | 0.193 | -0.0331 | 0.849 | 0.435 | 0.291 | 0.668 | 0.648 | 1.1
GCATATAGGTACTACAAGGTGAAAGTCCGATTGT | 0.689 | -0.132 | -0.343 | 0.0572 | -0.233 | 0.972 | 0.697 | 0.784 | 0.264 | 0.566 | 1.67 | 1.24 | 0.887 | 0.583 | 0.651 | 0.2 | -0.351 | 1.36 | -0.147 | 0.285
AGAATGAGGTTATACGTAGATTAGGGAAGAAAGT | 2.38 | 1.89 | 0.103 | 1.74 | 0.111 | 3.21 | 2.37 | 2.4 | 0.937 | 1.76 | 3.81 | 2.24 | 1.48 | 1 | 0.912 | 1.38 | 0.713 | 1.72 | 0.516 | 1.63
GATACAGGATCAAGGCCAGAGTACGCGTATTGAT | -0.429 | -0.625 | -0.269 | -0.535 | -0.452 | -0.133 | 0.979 | 0.356 | 0.0722 | 0.052 | -0.344 | -0.0749 | 0.581 | 0.288 | -0.0406 | -0.253 | -0.0263 | -0.382 | -0.179 | 0.164

From the supplement of paper PMC6555819
